An excerpt weighted towards active compounds, which were near 1.4% of everything screened.
pCIP destab – p/CIP-EGFP fusion destabilizers, primary screen, fluorescence, F442A cells | 16 h | decrease of EGFP signal, % at 10 µM | 290,000 tested, 0.01% active | Q05BA5;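 active = EGFP signal decrease of at least 30% at 10 µM or well 3 SD below plate mean, unless failing retest; inactive = the rest, including hits failing retest or dose response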
CR mimetic SO – reduction of superoxide in aged yeast, primary screen, HTS. S. cerevisiae aged cells, superoxide DHE fluorescence; hits give low values. superoxide response (% of plate mean), % at 10 µM. 330,000 tested, 0.18% active. AID 2690, 2010;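 active = superoxide response under a set limit, about three screen SD below normal, cut at about 65% in these data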;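 note: yeast aged for seven days with compound at 30 °C before DHE staining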
Cardio protect – cardioprotection against H2O2-induced cell death, primary screen, uHTS, H9c2 cells, ATPLite luminescence; H9c2 cardiomyocytes, H2O2 injury protection, 2 h; protection from H2O2 cell death, % at 20 µM; 360,000 tested, 0.63% active; AID 588492, 2011;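 active = compounds giving at least 50% protection of heart cells from peroxide-induced death in the single-dose screen, raw or plate-pattern-corrected value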
beta cell repl – inducers of MIN6 beta-cell proliferation, primary screen, ATP luminescence, uHTS | MIN6 cells proliferation, ATPlite luminescence, 48 h; cells starved in 0.2% serum; 100% = growth in 10% serum | proliferation, % at 10 µM | 330,000 tested, 0.29% active | AID 2380, 2010;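 active = compounds whose signal lies at least 3.5 SD above the mean of all wells on their plate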
HSV replic up – enhancers of HSV replication in host cells, fold increase, host cell viability. maximum fold increase. AID 1956, 2009. 220,000 tested, 0.005% active. HSV replication augmentation in cells; in the data active = maximum fold increase above about 1.5; tested in PC3 cells
V-ATPase pHluor – regulators of yeast V-ATPase proton pumping, primary screen, pHLuorin cytosolic pH fluorescence; S. cerevisiae; response, % at 10 µM; AID 504577, 2011; 350,000 tested, 0.37% active; in the data active = response mostly above about 7.3%, no sharp cut-off; inactive = mostly below about 5.4%; note: actives read high
V-ATPase pH SP – yeast V-ATPase proton pumping modulators, confirmation, S. cerevisiae, pH-sensitive GFP, second cherry-pick; S. cerevisiae pHLuorin cytosolic pH, V-ATPase proton transport; 980 tested, 2% active; response, % at 10 µM; shares compounds with V-ATPase pHluor; in the data active = response above about 24%
A number is an active result; – = inactive; · = no result given.

SMILES	pCIP destab	CR mimetic SO	Cardio protect	beta cell repl	HSV replic up	V-ATPase pHluor	V-ATPase pH SP
C/C(=C/c1ccccc1)C(=O)N1CCC(C)CC1	–	–	–	–	·	11	–
COc1ccc2c(COC(=O)[C@@H]3CCCN3S(=O)(=O)c3ccc(Cl)cc3)cc(=O)oc2c1	·	·	–	–	·	–	·
CCNC(=S)NC1CC2CCCC(C1)N2Cc1ccc(C)cc1 (configuration not stated)	–	–	–	–	·	6.3	–
O=S(=O)(/N=C(/Nc1cccc2ccccc12)c1ccccc1)c1ccc(F)cc1	–	–	–	–	·	–	·
CC(C)C(=O)Nc1cc(=O)[nH]c2ncnn12	–	–	–	–	–	10	–
C[C@H](NC(=O)c1ncn2c1C(=O)N[C@@H](C)C2)c1ccccc1	·	·	–	·	·	–	·
CC1CC(C)CN(C(=O)COC(=O)COc2ccccc2C#N)C1 (configuration not stated)	·	–	–	–	·	–	·
O=C/C(=C\Nc1ccc(Br)cc1)c1nc2ccccc2o1	–	–	–	–	–	8.9	–
OC1(c2ccccc2)CN(c2ccccc2)C2=[N+]1CCS2 (configuration not stated)	–	–	–	–	–	–	·
CN1CCN(C(=O)CN(CCc2ccccc2)S(C)(=O)=O)CC1	–	–	–	–	–	11	–
CNC(=O)COC(=O)/C=C/c1cccs1	–	–	–	–	–	9.0	–
O=C1CCCN1S(=O)(=O)c1ccc(F)cc1	–	–	–	–	·	–	·
CC(C)[C@H](NC(=O)c1ccc(F)cc1)C(=O)NC1=NCCS1	–	–	–	–	–	–	–
COc1ccc(C2=C(C)CC(C)(C)NC2=O)cc1OC	–	–	–	–	–	–	·
